An excerpt weighted towards active compounds, which were near 4.8% of everything screened.
DAX1 inh-1 = inhibitors of DAX1 repression of SF-1 activated StAR promoter. 370,000 tested, 1.1% active. AID 652010. HEK293T StAR-luciferase reporter, SF-1/DAX-1 repression relief. inhibition, % at 6.8 µM;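 active = inhibition above the mean over all tested compounds plus 3 SD, cut at about 3.6% in these data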;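 note: 0% = DAX-1 cells with DMSO and 100% = cells lacking DAX-1 with DMSO; higher inhibition means more luminescence from relief of DAX-1 repression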
hgDAF12 agonist = activates the H. glycines DAF-12 receptor ligand-binding domain; HEK293 GAL4-hgDAF12 UAS-luciferase reporter, agonist luminescence; normalized to butyrate control; activation, % at 6.8 µM; 370,000 tested, 1.8% active; AID 687014;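 active = activation above a cutoff set at the mean of all screened compounds plus 3 SD, cut at about 10% in these data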;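 note: 0% = DMSO wells and 100% = sodium butyrate wells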
SMARCA2 act = increases SMARCA2 function in MMTV reporter cells. activation, % at 9.1 µM. MG213 cells, MMTV-luciferase reporter, dexamethasone, overnight. 370,000 tested, 1% active. AID 652017; in the data active = activation above about 7.8%;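 note: 0% = vehicle wells and 100% = reference activator wells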
ssDAF-12 act = S. stercoralis DAF-12 activation, primary screen | 370,000 tested, 1% active | activation, % at 6.8 µM | HEK293 ssDAF-12/GRIP1 lit1-tk-luc reporter, luminescence; % of 3 µM dafachronic acid response;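 active = activation above the mean over all tested compounds plus 3 SD, cut at about 0.9% in these data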;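 note: 0% = DMSO-only wells and 100% = 3 µM delta7-dafachronic acid wells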
hcDAF12 agonist = activates DAF-12 receptor from parasite H. contortus; 370,000 tested, 1.4% active; activation, % at 6.8 µM; HEK293 hcDAF-12 lit1-tk-luc reporter, luminescence; 0% DMSO, 100% Δ7-dafachronic acid;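 active = activation above the mean of all tested compounds plus 3 SD, cut at about 5.5% in these data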;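 note: 100% = response to 3 µM Δ7-dafachronic acid high control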
DAX1 inh-2 = NR0B1 (DAX1) inhibition | 340,000 tested, 0.99% active | P51843 | inhibition, % at 6.75 µM | HEK293 Gal4-DAX1 luciferase reporter, luminescence;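 active = inhibition above the mean over all tested compounds plus 3 SD, cut at about 4.2% in these data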;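 note: 0% = DAX1-transfected cells with DMSO and 100% = empty-vector control cells with DMSO; inhibition shows as a rise in luminescence from relieved DAX1 repression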
Target sequence (P51843 207-470 limits assumed): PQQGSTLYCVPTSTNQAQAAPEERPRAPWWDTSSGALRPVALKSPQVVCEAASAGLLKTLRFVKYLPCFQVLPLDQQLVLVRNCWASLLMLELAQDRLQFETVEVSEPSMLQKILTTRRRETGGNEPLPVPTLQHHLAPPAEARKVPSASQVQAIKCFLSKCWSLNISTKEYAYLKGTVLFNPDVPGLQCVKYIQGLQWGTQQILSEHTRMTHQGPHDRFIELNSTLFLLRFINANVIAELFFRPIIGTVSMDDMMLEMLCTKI
* hit, by the source's call; . = not tested or not shown.

SMILES	DAX1 inh-1	hgDAF12 agonist	SMARCA2 act	ssDAF-12 act	hcDAF12 agonist	DAX1 inh-2
CCCCCCCCN1CCS(=O)(=O)N(Cc2ccc(OC)cc2)C(C(=O)OC)C1 (stereo unspecified)	-2	-2	-2	-2	-2	.
O=C(Nc1cc(S(=O)(=O)N2CCOCC2)ccc1N1CCCC1)c1cc2c(s1)CCCC2	.	2	.	-2	-2	.
O=C1CCCC2=C1[C@@]1(O[C@H]3C=CC=CN23)C(=O)N(c2ccccc2)c2ccccc21	-1	-1	3	-1	1	.
S=C(c1ccccc1)N1CCSCC1	0	-1	2	-1	1	-1
Nc1nc(NCCCN2CCOCC2)nc(Nc2ccc(F)cc2)c1[N+](=O)[O-]	0	0	0	-1	-2	0
Cc1ccsc1/C=C(\C#N)C(=O)Nc1c(C)n(C)n(-c2ccccc2)c1=O	1	0	0	-2	0	4.8*
CC1(C)CC(=O)C2=C(C1)NC1=C(C(=O)c3ccccc31)C2c1ccc(Cl)cc1 (stereo unspecified)	0	-1	-5	0	6.4*	-1
O=C(OCc1cn(Cc2ccc(C(F)(F)F)cc2)nn1)N1CCOCC1	0	2	-4	-1	-1	.
N#CCC(=O)N/N=C/c1ccccc1Cl	-1	0	-3	-1	-2	-1
Cc1ccc(S(=O)(=O)n2c(N)nc3ccccc32)cc1	0	0	-3	-1	-2	0
Cc1ccc(/C=C/c2nnc(-c3ccc(C)cc3)o2)cc1	1	2	2	-1	1	0
Cc1ccc2c3c(c(SCC(=O)Nc4nonc4C)nc2c1)CCCC3	0	11*	3	-1	-1	1
CN1CCN(c2nc(-c3ccccc3O)nc3ccccc23)CC1	0	4	3	0	6.5*	1
CCCCN1C(=O)/C(=C2\SC(N3CCCCC3)=NC2=O)c2ccccc21	2	7	6	-2	3	4.3*
NS(=O)(=O)c1ccc(NC(=O)COC(=O)/C=C/c2ccc([N+](=O)[O-])cc2)cc1	0	-1	-1	3.0*	0	-1
CCOc1cc(N2CCOCC2)c(OCC)cc1NC(=O)c1ccc2ccccc2n1	2	6	-2	0.9*	3	0
C[C@H]1[C@@H](OC(=O)Nc2ccccc2Cl)CC[C@@]23CCCN2C(=O)CCC[C@@H]13	.	3	.	-1	-2	.
Clc1ccc(-c2cn(-c3nc4ccccc4s3)nn2)cc1	1	2	-3	0	5.7*	.
CCN(CC)c1ccc2cc(-c3nc4ccccc4n3C)c(=O)oc2c1	3.6*	3	1	1.0*	2	2
COc1ccc(/C=C2\SC(=S)N(CCC(=O)Nc3cccc(O)c3)C2=O)cc1	1	2	0	-1	0	4.8*
CCN(C(=O)CCc1cn(CC)c2ccccc12)c1ccc(Oc2cccnc2)cc1	3.6*	11*	-1	0	-1	.
CC(=O)c1ccccc1NC(=O)Cn1c(=O)cnc2ccccc21	0	-2	-3	0	6.1*	4
O=C(Nc1nc2ccc(F)cc2s1)c1ccc(N2CCCC2=O)cc1	4.2*	4	1	-1	0	1
Cc1cc(=O)n2[nH]c(-c3ccccc3Cl)cc2n1	0	7	3	-1	1	0
COc1cc(O)c(C(CCN2CCCCC2)c2ccc3c(c2)OCO3)c(OC)c1 (stereo unspecified)	2	1	0	-1	1	4.3*
SMILES	DAX1 inh-1	hgDAF12 agonist	SMARCA2 act	ssDAF-12 act	hcDAF12 agonist	DAX1 inh-2
Cc1ccccc1NC(=O)c1ccc2nccnc2c1	0	1	2	-1	-2	0
COc1ccccc1-c1cc(C(=O)NCCc2ccccc2)no1	0	9	3	-1	3	2
COc1ccc(-n2c(CSc3ccc(Cl)cc3)n[nH]c2=S)cc1	-1	2	3	-1	0	.
CCN(CC)C(=O)c1ccc2c(c1)N(Cc1ccccc1)C(=O)CS2=O (stereo unspecified)	0	-1	4	-1	-2	4.7*
Cc1ccc(Cc2c(-c3ccc(C#N)cc3)nc3ccc(C)cn23)cc1	1	8	-1	-1	2	.
C=CC[C@@H]1NN2C(=O)[C@@H](CCCC)[C@@H]3c4cc5ccccc5cc4C=NN3[C@@H]2c2cc3ccccc3cc21	0	3	-1	0	2	.
Cc1cc(NC(=O)c2ccc(N3CCCC3)c([N+](=O)[O-])c2)no1	0	4	2	-2	-1	0
N#C/C(=C\c1ccccc1C(=O)O)c1nc2ccccc2[nH]1	0	4	2	0	3	4.4*
O=C(NC(=S)N(CCO)Cc1ccccc1)c1ccc(S(=O)(=O)N2CCCC2)cc1	0	3	-2	2.0*	0	0
COc1ccc(OCc2nn3c(-c4ccccc4)nnc3s2)cc1	0	0	-6	-2	-2	.
Clc1ccccc1/C=C/c1nc(-c2cccnc2)no1	3	9	2	1	5	3
O=S1(=O)CCN2N=C(C3CC3)SC2=N1	0	0	-1	-2	-1	6.2*
COc1ccccc1Cc1c(-c2ccc(C)cc2)nc2c3ccccc3ccn12	0	0	-4	0	1	.
CC(C)(C)c1ccc(C#C[C@@H]2C=C[C@H](O)[C@@H](COC(=O)Nc3ccccc3)O2)cc1	1	5	3	1.9*	5.8*	.
COC(=O)c1cc2c(c3c4cc(C)ccc4n(S(=O)(=O)c4cccc(C)c4)c13)C(=O)N(Cc1ccc(C(F)(F)F)cc1)C2	0	0	0	0	2	.
COc1cc(OC)cc(-c2nc(-c3cccs3)no2)c1	1	4	-1	-1	1	0
O=C(Nc1ccccc1)N1CCCN(c2nccc(C(F)(F)F)n2)CC1	0	-2	7.8*	-1	0	2
CCn1nc(C(=O)OCC(=O)Nc2nc(-c3ccc(OC)cc3)cs2)c2ccccc2c1=O	1	11*	3	0	2	3
O=C1CCC[C@H]2C[C@H](NCCc3ccncc3)CC[C@]23CCCN13	.	-3	.	-2	-1	.
COc1cc(OC)cc(C(=O)NCC2CCN(C(=O)C(=O)c3cccs3)CC2)c1	0	1	-6	0	-1	.
O=C(O)c1ccc(-n2ncc3c2/C(=C/c2cccc([N+](=O)[O-])c2)CC3)cc1	0	0	1	0.9*	4	0
CC(=O)Nc1ccc(NC(=O)COc2ccc3c(c2)CCC3)cc1	0	-1	2	-1	0	2
